ClpP mod: qHTS Assay for Activators of ClpP | purified B. subtilis ClpP, FRET peptide cleavage, 20 min | AID 651965, 2013 | Potency, µM (doses to about 57.5 µM), inactives show at the top dose activity change, negative = active | 340,000 compounds, 1.9% hits | ATP-dependent Clp protease proteolytic subunit (Bacillus subtilis (strain 168)), P80244; active = well fitted falling curve with a large enough effect; inconclusive = small, poorly fitted or top-dose-only effect; inactive = no such curve, though single readings can be large or run the other way; note: the source files actives as falling curves though it sought activators and does not explain the sign; nearly all actives have a fitted effect of over 65% in size
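Buffer: 100 mM Tris/HCl pH8, 100 mM KCl, 0.05% low protease BSA, 2.5% glycerol, 0.01% Tween-20. ClpP 10 microg/mL final; 20 min RT; delta FRET normalized to ADEP and DMSO controls.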
TDP1 block: inhibitors of human tyrosyl-DNA phosphodiesterase TDP1; 350,000 compounds, 0.28% hits; Potency, µM (series often up to 130 µM), without a hit: top-dose activity change, negative = inhibition, most hits filed as inhibitors; recombinant TDP1, AlphaScreen DNA substrate cleavage; note: % is set by controls: 0 for no effect and ±100 for the full control effect; nearly all actives have a fitted effect of over 40% in size
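Compounds were preincubated with Tdp1 (1 nM final) for 15 min at room temperature before substrate (15 nM final) started a 5 min reaction; beads (10 ug/ml final) were then added for 10 min before AlphaScreen detection.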
TDP1 cell CPT: DT40-hTDP1 cell growth loss with CPT; AID 686979; chicken DT40 Tdp1-/-;hTDP1 cells + 20 nM CPT, ATP luminescence, 48 h; 420,000 compounds, 12% hits; Potency, µM (titrated, usually from 46.2 µM), inactives show top-dose activity change, negative = growth inhibition, usual class: inhibitors; note: % is set by controls: 0 for no effect and ±100 for the full control effect; nearly all actives have a fitted effect of over 55% in size
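Cell growth measured by CellTiter-Glo luminescence after a minimum 48 h, 37 C compound exposure with 20 nM CPT in Tdp1-knockout DT40 cells stably expressing hTDP1, seeded 400/well; qHTS titration format.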
DT40 TDP1 no CPT: qHTS for Inhibitors of human tyrosyl-DNA phosphodiesterase 1 (TDP1): qHTS in cells in absence of CPT; DT40 Tdp1-/- hTDP1 cells, no CPT, ATP luminescence, 48 h; Potency, µM (top dose mostly 46.2 µM), for inactives: at the highest dose activity change, negative = growth inhibition, hits mostly inhibitors; 420,000 compounds, 15% hits; note: % is set by controls: 0 for no effect and ±100 for the full control effect; nearly all actives have a fitted effect of over 55% in size
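Compound effects on proliferation are scored in DT40 Tdp1-/-;hTDP1 cells in the absence of CPT. ATP levels (CellTiter-Glo luminescence) are recorded after a ≥48 hr, 37 °C incubation.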
Starred values were filed as active, the others as inactive; ! = a repeat was not active; [ ] = another dose, or the depositor's remark. Most compounds without a hit are left out; they make up all but 17% or so of the library. Unless noted, calls come from the whole dose curve; as a rule, active = well fitted curve in the direction sought with a large enough effect; inconclusive = small, poorly fitted or top-dose-only effect, or another doubt; inactive = no such curve, though single readings can be large; an effect the other way counts as inactive or inconclusive. Potency is the fitted concentration of half-maximal effect.

What do the screens show for `COc1cccc(N2CCN(S(=O)(=O)c3ccc(-c4coc(C)n4)cc3)CC2)c1`?
ClpP mod: -4.9%; TDP1 block: 3.9%; TDP1 cell CPT: inconclusive; DT40 TDP1 no CPT: 20.6µM*

Results for CCCCCNC(=O)c1cccc(S(=O)(=O)N2CC3(C)CC2CC(C)(C)C3)c1 (stereo not given) ?
ClpP mod: -0.7%; TDP1 block: 2.3%[0.505 µM]; TDP1 cell CPT: inconclusive; DT40 TDP1 no CPT: inconclusive

Results for CC(=O)c1cccc(NC(=S)NCCc2ccc(Cl)cc2)c1 ?
ClpP mod: -12.1%; TDP1 block: 0.0%; TDP1 cell CPT: inconclusive; DT40 TDP1 no CPT: 18.4µM*

How did COC(=O)c1ccc(-c2cc3onc(-c4ccccc4)c3c(=O)n2C)cc1 do in these assays?
ClpP mod: -11.0%; TDP1 block: 4.8%; TDP1 cell CPT: 23.1µM*; DT40 TDP1 no CPT: inconclusive

How did O=c1c2sc3ccccc3c2n(Cc2cccc(C(F)(F)F)c2)c(=O)n1Cc1ccco1 do in these assays?
ClpP mod: inconclusive; TDP1 block: 3.8%; TDP1 cell CPT: inconclusive; DT40 TDP1 no CPT: inconclusive

What do the screens show for `Nc1ccc(C#Cc2ccc3oc4ccccc4c(=O)c3c2)cc1`?
ClpP mod: 0.3%; TDP1 cell CPT: inconclusive; DT40 TDP1 no CPT: inconclusive

What do the screens show for `Nc1nc(CSc2nc3ccccc3[nH]2)cs1`?
ClpP mod: -1.5%; TDP1 block: 3.1%; TDP1 cell CPT: inconclusive; DT40 TDP1 no CPT: -5.5%

How did Cc1cc(NC(=O)CN2C(=O)/C(=C/c3ccc(C(C)C)cc3)SC2=S)no1 do in these assays?
ClpP mod: -1.4%; TDP1 cell CPT: inconclusive; DT40 TDP1 no CPT: inconclusive

What do the screens show for `O=C(C[n+]1csc2ccccc21)c1ccc(O)c(O)c1`?
ClpP mod: -2.2%; TDP1 cell CPT: inconclusive; DT40 TDP1 no CPT: 15.8µM*

Results for COc1ccccc1-c1nnc(NC(=O)c2ccc3c(c2)OCO3)s1 ?
TDP1 block: 4.3%; TDP1 cell CPT: 2.31µM*; DT40 TDP1 no CPT: 2.06µM*

How did Cc1c(C(=O)Nc2cc(S(=O)(=O)N3CCOCC3)ccc2N2CCN(C)CC2)oc2ccccc12 do in these assays?
TDP1 cell CPT: inconclusive; DT40 TDP1 no CPT: 18.4µM*

How did Cc1nc(NC(=S)NC(=O)COc2ccccc2Cl)ccc1Br do in these assays?
ClpP mod: 28.2µM*; TDP1 block: -5.5%; TDP1 cell CPT: inconclusive; DT40 TDP1 no CPT: inconclusive

Results for Clc1ccc2nccnc2c1 ?
ClpP mod: -18.7%; TDP1 cell CPT: 1µM*; DT40 TDP1 no CPT: 0.794µM*

How did COc1ccc(-c2nc3scc(CCNS(=O)(=O)c4cccs4)n3n2)cc1 do in these assays?
ClpP mod: -1.0%; TDP1 block: 5.2%; TDP1 cell CPT: 20.6µM*; DT40 TDP1 no CPT: 18.4µM*

Results for O=C(CSCSCC(=O)Nc1ccc2c(c1)OCO2)Nc1ccc2c(c1)OCO2 ?
ClpP mod: 0.0%; TDP1 block: 2.1%; TDP1 cell CPT: 14.6µM*; DT40 TDP1 no CPT: inconclusive

How did Cc1ccc2nccnc2c1 do in these assays?
ClpP mod: -13.4%; TDP1 cell CPT: 3.55µM*; DT40 TDP1 no CPT: 3.16µM*

How did NC(=NCc1ccc(Cl)cc1Cl)NC(=O)c1nc(Cl)c(N)nc1N do in these assays?
TDP1 block: 15.8%; TDP1 cell CPT: 6.23µM*; DT40 TDP1 no CPT: 4.41µM*

How did COC(=O)/C=c1\sc2ncnn2c1=O do in these assays?
ClpP mod: inconclusive; TDP1 cell CPT: 5.8µM*; DT40 TDP1 no CPT: 13µM*

What do the screens show for `Cn1c(C2=C(O)CN(Cc3ccccc3)C2=N)nc2ccccc21`?
ClpP mod: 0.9%; TDP1 block: 4.7%; TDP1 cell CPT: -3.5%; DT40 TDP1 no CPT: 1.5%

What do the screens show for `COc1ccc(CC(O)CC2c3c(cc4c(c3OC)OCO4)CCN2C)cc1` (stereo not given)?
ClpP mod: 1.9%; TDP1 cell CPT: -13.6%; DT40 TDP1 no CPT: inconclusive

How did C=CCOC(=O)Nc1c(C(=O)OC)[nH]c2ccccc12 do in these assays?
ClpP mod: -7.4%; TDP1 block: -1.0%; TDP1 cell CPT: 37.8%; DT40 TDP1 no CPT: -6.0%

Results for CCCNC(=O)OC[C@H]1O[C@@H](CCO/N=C2/C[C@@H](O)[C@@H](O)[C@@H]3[C@@H]4C(=O)N(CC)C(=O)[C@H]4CC[C@@H]23)C=C[C@@H]1Oc1ccc(OC)cc1 ?
TDP1 block: 7.9%[21 µM]

What do the screens show for `O=C(O)CCC(=O)Nc1nc(-c2ccccc2)cs1`?
ClpP mod: 0.0%; TDP1 block: 0.0%; TDP1 cell CPT: -9.8%; DT40 TDP1 no CPT: 4.2%

How did Cc1ccc(CNC(=O)Cc2c(C)c3c(cc(C)c4c(C)coc43)oc2=O)cc1 do in these assays?
ClpP mod: -11.5%; TDP1 block: -4.7%; TDP1 cell CPT: -0.1%; DT40 TDP1 no CPT: -6.9%

What do the screens show for `CN(C(=O)c1cncc(Br)c1)C1C2CC3CC(C2)CC1C3` (stereo not given)?
ClpP mod: -0.7%; TDP1 cell CPT: -16.4%; DT40 TDP1 no CPT: -9.4%

What do the screens show for `COc1cccc(NC(=O)c2sc3nc4n(c(=O)c3c2C)CCC4)c1`?
ClpP mod: -2.4%; TDP1 block: 0.4%; TDP1 cell CPT: inconclusive; DT40 TDP1 no CPT: 14.6µM*!

Results for O=c1c2sc3ccccc3c2n(Cc2cccc(F)c2)c(=O)n1Cc1ccccc1 ?
ClpP mod: inconclusive; TDP1 block: -3.8%; TDP1 cell CPT: inconclusive; DT40 TDP1 no CPT: 16.4µM*

Results for COc1ccc(-c2ccc(CCC(=O)O)n2CC(=O)Nc2cccc(Cl)c2C)cc1 ?
ClpP mod: -6.1%; TDP1 block: 8.6%; TDP1 cell CPT: 9.0%; DT40 TDP1 no CPT: -22.5%

How did COc1ccc(C(CNC(=O)c2cccc(NS(=O)(=O)c3ccccc3)c2)N(C)C)cc1 (stereo not given) do in these assays?
ClpP mod: 1.7%; TDP1 block: 4.1%; TDP1 cell CPT: -26.5%; DT40 TDP1 no CPT: -17.1%

What do the screens show for `O=C(Nc1ccccc1N1CCCCC1)c1ccc(Cl)c([N+](=O)[O-])c1`?
TDP1 block: 10.0%; TDP1 cell CPT: inconclusive; DT40 TDP1 no CPT: 18.4µM*

What do the screens show for `Cc1oc(-c2ccc(Cl)cc2)nc1CN1CCCC(C(=O)NCCCN2CCCC2=O)C1` (stereo not given)?
ClpP mod: -0.7%; TDP1 block: -1.3%; TDP1 cell CPT: 8.2µM*; DT40 TDP1 no CPT: 8.2µM*

What do the screens show for `CC(Sc1nnc(Cn2c(=O)sc3ccccc32)n1C)c1ccccc1` (stereo not given)?
ClpP mod: -1.8%; TDP1 block: -2.6%; TDP1 cell CPT: inconclusive; DT40 TDP1 no CPT: -24.3%

How did CCCN(CC)C(CC)C(=O)Nc1c(C)cccc1C (stereo not given) do in these assays?
TDP1 cell CPT: 0.4%; DT40 TDP1 no CPT: -13.0%
